From PubChem BioAssay (NCATS) come the findings set out here.

SMILES strings stand for the structures. “And” between values parts separate entries of the source, which are not always exact repeats. Identical values can stand only once. Results filed as inconclusive are left out. A structure can be active in one record and inactive in another. The source made the active and inactive calls. Unless noted, calls follow the shape of the dose curve; as a rule, active = well fitted curve in either direction with a large enough effect (not every such curve was filed as active); inconclusive = small, poorly fitted or top-dose-only effect, or another doubt; inactive = flat fitted curve, though single readings scatter.

A short description of test [1]: AP1 Signaling Pathway (AID 357).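 Also: ME-180 reporter cells stimulated with EGF at its EC50 level; % is scaled to controls: 0 for no effect and ±100 for the full control effect.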 Conditions: ME-180 AP-1-bla reporter, EGF-induced, beta-lactamase ratio, 5 h. The method, boiled down: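 Modulation of EGF-driven AP-1 transcription was assessed with a beta-lactamase reporter in ME-180 cells. Compound and EC50 EGF were co-incubated 5 hours at 37 °C before 2.5-hour CCF4 loading at room temperature and dual-emission reading.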

Test [2] is described as follows: NFAT Signaling Pathway (AID 444).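 Also: carbachol stimulus at about its EC50 of 1 µM final; % is scaled to controls: 0 for no effect and ±100 for the full control effect.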 The note with it: Jurkat NFAT-bla M1, carbachol, beta-lactamase ratio, 5 h. The procedure, abridged: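 Jurkat cells with NFAT-driven β-lactamase reporter and co-expressed M1 receptor, stimulated with carbachol (final 1 uM, ~EC50), compound titration, 5 h at 37 °C. CCF4 loaded 1 h at RT; 460/530 nm ratio gave %activity and AC50.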

The nature of test [3]: Stat Signaling Pathway (AID 446).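 Also: ME-180 cervical cancer cells given 40 pM IL-6 alongside compound; SIE-controlled beta-lactamase reporter measured as 460/530 nm FRET emission ratio; % is scaled to controls: 0 for no effect and ±100 for the full control effect.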 The method, boiled down: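 ME-180 cells carrying a SIE-driven beta-lactamase reporter are stimulated with 40 pM IL-6 for 5 h at 37C in the presence of compound. The 460/530 nm FRET substrate ratio is read after 2.5 h at RT. Data are normalised to 300 pM IL-6 and to 125 nM JAK inhibitor controls.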
Test [4] addresses Cytochrome P450 1A2 (Homo sapiens) (UniProt P05177). The test can be described thus: p450-cyp1a2 (AID 410; calls by dose curve; also: potency is read from the fitted curve at half-maximal effect;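 as to activity change, negative = inhibition: -100% = full effect of reference inhibitor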). The method, boiled down: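 20nM CYP1A2 with 100uM Luciferin-ME (at Km) in 100mM KPO4; compound preincubated 10 min, NADPH regeneration added, 60 min at room temperature. Luciferin quantified by luminescence after detection reagent; normalized to 57 uM furafylline.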
Test [5] has as its target Lysosomal acid glucosylceramidase (Homo sapiens) (UniProt P04062). The test is described as follows: Glucocerebrosidase-p2 (AID 348; in the data active = potency below about 10 µM; also: potency is read from the fitted curve at half-maximal effect). The note with it: purified GBA, blue fluorogenic substrate, 40 min. The procedure, abridged: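 Compounds titrated from 0.6 nM upwards against 0.2 nM enzyme in pH 5.9 citric acid/KH2PO4, taurocholate, tween-20; blue fluorogenic substrate 80 uM, 40 min room temperature, stopped and read Ex 365/Em 440 for AC50.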

Test [6] in a line: Cell Viability - BJ (AID 421; calls by dose curve;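 also: potency is read from the fitted curve at half-maximal effect; cells exposed to compound for 40 hours at 37 °C before readout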). Conditions: BJ fibroblast viability, qHTS. The method, boiled down: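 Normal human BJ foreskin fibroblasts, 1500/well in complete medium, treated 40 hr at 37 °C. Cellular ATP by CellTiter-Glo luminescence; normalized to DMSO and 100 uM tamoxifen, AC50 from Hill fit.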
A short description of test [7]: Cell Viability - Jurkat (AID 426;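 active = dose-dependent loss of cell ATP signal giving a full or clear fitted curve, ranked by lower potency value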; also: potency is read from the fitted curve at half-maximal effect). Conditions: qHTS. The procedure, abridged:
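Jurkat (Clone E6-1) cells, 5000/well in complete medium, exposed to compounds for 40 hr at 37C; intracellular ATP measured by CellTiter-Glo luminescence after 20 min at room temperature. AC50 from Hill fits.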

The nature of test [8]: Cell Viability - HepG2 (AID 433; calls by dose curve;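 also: potency is read from the fitted curve at half-maximal effect; potency for ATP loss meaning cytotoxicity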). The note with it: qHTS. The procedure, abridged:
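Cytotoxicity read as ATP loss (CellTiter-Glo luminescence) after 40 hr compound exposure of HepG2, 1500 cells/well, 37 °C. AC50 by Hill equation; 0% set by DMSO, 100% inhibition by 100 uM tamoxifen.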

Test [9] is described as follows: Cell Viability - MRC5 (AID 434; calls by dose curve;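 also: potency is read from the fitted curve at half-maximal effect; potency reflects cytotoxicity seen as loss of intracellular ATP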). Conditions: MRC5 lung fibroblast viability, qHTS. The method, boiled down:
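MRC5 normal human lung fibroblasts, 1500 cells/well, exposed to compound for 40 hr at 37 C. Cellular ATP was read by CellTiter-Glo luminescence; data normalized to DMSO and 100 uM tamoxifen, with AC50 from Hill fits.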

Test [10] is described as follows: Cell Viability - SK-N-SH (AID 435; calls by dose curve; also: potency is read from the fitted curve at half-maximal effect). Conditions: SK-N-SH neuroblastoma cell viability qHTS. The method, boiled down:
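qHTS cytotoxicity: CellTiter-Glo ATP luminescence after 40 h compound exposure of human neuroblastoma SK-N-SH cells at 37 °C. AC50 derived by Hill-equation fitting, with DMSO as basal and 100 uM tamoxifen as full inhibition.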

Setting [11] is: at 17.2 µM (top of the series) unless noted.

Chain of Cytochrome P450 1A2 (Homo sapiens) (P05177 whole entry, looked up): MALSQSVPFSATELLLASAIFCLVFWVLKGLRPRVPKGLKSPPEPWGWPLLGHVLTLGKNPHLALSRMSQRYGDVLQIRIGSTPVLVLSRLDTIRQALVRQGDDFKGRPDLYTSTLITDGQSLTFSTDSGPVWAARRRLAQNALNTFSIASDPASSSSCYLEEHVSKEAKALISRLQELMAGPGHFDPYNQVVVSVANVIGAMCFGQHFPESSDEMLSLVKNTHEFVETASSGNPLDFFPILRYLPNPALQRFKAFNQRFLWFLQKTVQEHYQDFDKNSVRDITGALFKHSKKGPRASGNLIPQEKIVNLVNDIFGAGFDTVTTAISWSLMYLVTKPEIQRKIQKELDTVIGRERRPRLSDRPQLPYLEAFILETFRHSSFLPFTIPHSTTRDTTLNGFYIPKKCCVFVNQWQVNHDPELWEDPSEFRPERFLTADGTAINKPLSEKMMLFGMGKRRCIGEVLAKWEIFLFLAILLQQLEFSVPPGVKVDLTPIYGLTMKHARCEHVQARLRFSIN
Chain of Lysosomal acid glucosylceramidase (Homo sapiens) (P04062 whole entry, looked up): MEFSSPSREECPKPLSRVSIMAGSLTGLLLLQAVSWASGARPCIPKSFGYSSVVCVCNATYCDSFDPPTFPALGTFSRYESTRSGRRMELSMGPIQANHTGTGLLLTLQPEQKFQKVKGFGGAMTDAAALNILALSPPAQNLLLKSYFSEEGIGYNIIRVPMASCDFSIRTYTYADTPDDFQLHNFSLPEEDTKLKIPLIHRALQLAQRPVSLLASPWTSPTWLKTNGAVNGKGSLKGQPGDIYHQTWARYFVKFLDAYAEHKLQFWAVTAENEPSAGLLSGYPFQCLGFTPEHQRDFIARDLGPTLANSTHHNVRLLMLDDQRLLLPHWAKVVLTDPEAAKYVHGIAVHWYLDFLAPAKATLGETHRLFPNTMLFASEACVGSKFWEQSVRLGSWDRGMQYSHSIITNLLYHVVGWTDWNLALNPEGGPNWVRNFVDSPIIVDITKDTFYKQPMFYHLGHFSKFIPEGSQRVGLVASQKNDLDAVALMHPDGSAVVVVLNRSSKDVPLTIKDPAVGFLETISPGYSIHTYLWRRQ

`O=C1NC(c2cccc([N+](=O)[O-])c2)=CCN1c1ccccc1O`: the figures for the activity change, negative = inhibition in [1] (setting [11]) and in [2] (at 38 µM (top of the series)) were -12.2% [at 38 µM] (inactive) and 4.96% (inactive), respectively. Besides, the compound was classed as inactive in test [3].

As to `C[N+](C)(C)CCO`, the figures for the activity change, negative = inhibition in test [1] (setting [11]) and in [2] (at 38 µM (top of the series)) were 0.911% [at 38 µM] (inactive) and 2.35% (inactive), respectively. In addition, the Potency entry in test [4] is “inactive”. The result in test [3] was inactive.

For the compound `CN(C(=O)C(Cl)Cl)c1ccc(OC(=O)c2ccco2)cc1`, the activity change, negative = inhibition is 4.41% (inactive) and 1.4% (inactive) in test [1] (setting [11]); 3.31% (inactive) and -29.1% (inactive) in [2] (at 17.2 µM (top of the series)). Also, in test [4], the Potency entry was “inactive”. The outcome in [3] was inactive.

Turning to `Cc1ncc(CO)c(CO)c1O`, the activity change, negative = inhibition in [1] (setting [11]) is -2.02% (inactive). For the same compound, the Potency result in test [4] is “inactive”. Further, the compound was called inactive in test [3].

`C[C@H]1C[C@@H]2[C@H]([C@@H](O)C[C@@]3(C)[C@H]2CC[C@]3(O)C(=O)CO)[C@@]2(C)C=CC(=O)C=C12`: the activity change, negative = inhibition in [1] (setting [11]) is 4.57% (inactive); in [2] (at 17.2 µM (top of the series)), 17.5% (inactive). Moreover, the compound was classed as inactive in test [3].

`COc1ccccc1N1CCN(CCN2C(=O)CC3(CCCC3)CC2=O)CC1`: the figures for the activity change, negative = inhibition in [1] (setting [11]) and in test [2] (at 38 µM (top of the series)) were -25.1% [at 38 µM] (inactive) and -25.7% (inactive), respectively. Further, in test [4], the Potency is 31.6 µM (active) and inactive. The result in [3] was inactive.

For `CCOC(=O)NNc1nncc2ccccc12`, the activity change, negative = inhibition in test [1] (setting [11]) was -6.72% (inactive); in test [2] (at 17.2 µM (top of the series)), 1.79% (inactive). Also, the Potency in [4] was 5.01 µM (active). For the same compound, the call in test [3] was inactive.

In the case of `CCCC(=O)O[C@]1(C(=O)CCl)[C@@H](C)C[C@H]2[C@@H]3CCC4=CC(=O)C=C[C@]4(C)[C@@]3(F)C(=O)C[C@@]21C`, the activity change, negative = inhibition in test [1] (setting [11]) is 2.19% (inactive). In addition, the result in test [3] was inactive.

Regarding `CC(=O)[C@@]1(O)CC[C@H]2[C@@H]3C[C@H](C)C4=CC(=O)CC[C@]4(C)[C@H]3CC[C@@]21C`, the activity change, negative = inhibition in [1] (setting [11]) is 16% (inactive); in [2] (at 17.2 µM (top of the series)) it was 19.2% (inactive). In addition, the result in test [3] was inactive.

Turning to `CC1(C)O[C@@H]2C[C@H]3[C@@H]4C[C@H](F)C5=CC(=O)C=C[C@]5(C)[C@@]4(F)[C@@H](O)C[C@]3(C)[C@]2(C(=O)CO)O1`, the activity change, negative = inhibition in test [1] (setting [11]) was -7.62% (inactive); in test [2] (at 17.2 µM (top of the series)) it was 22.4% (inactive). Further, the result in test [3] was inactive.

Turning to `CCCCCC(=O)O[C@]1(C(C)=O)CC[C@H]2[C@@H]3CCC4=CC(=O)CC[C@]4(C)[C@H]3CC[C@@]21C`, the activity change, negative = inhibition in test [1] (setting [11]) is -2.44% (inactive). Further, the result in test [3] was inactive.

With `O=C(CCCCC(=O)Nc1c(I)cc(I)c(C(=O)O)c1I)Nc1c(I)cc(I)c(C(=O)O)c1I`, the activity change, negative = inhibition in test [1] (setting [11]) is 2.09% (inactive); in [2] (at 17.2 µM (top of the series)), 0.68% (inactive). Moreover, in test [4], the Potency entry is “inactive”. For the same compound, the result in test [3] was inactive.

Turning to `O=C(O)/C=C(\CC(=O)O)C(=O)O`, in test [5], the Potency is > 11.4 µM (inactive). Further, the values for the activity change, negative = inhibition in test [1] (setting [11]) and in test [2] (at 7.69 µM (top of the series)) were 3.65% [at 7.69 µM] (inactive) and 26.4% (inactive), respectively. Further, the Potency result in test [4] is “inactive”. For the same compound, in test [3], the result was inactive.

For the compound `O=C(O)c1ccccc1S`, the figures for the activity change, negative = inhibition in test [1] (setting [11]) and in test [2] (at 17.2 µM (top of the series)) were -3.14% (inactive) and 24.8% (inactive), respectively. Further, the compound was classed as inactive in [3].

`CC1(C)O[C@@H]2C[C@H]3[C@@H]4CCC5=CC(=O)C=C[C@]5(C)[C@@]4(F)[C@@H](O)C[C@]3(C)[C@]2(C(=O)CO)O1`: the activity change, negative = inhibition in test [1] (setting [11]) was 4.43% (inactive). Moreover, the call in test [3] was inactive.

Take `CCN(CC)CCOc1ccc(/C(=C(\Cl)c2ccccc2)c2ccccc2)cc1`: the results for the activity change, negative = inhibition in test [1] (setting [11]) and in [2] (at 17.2 µM (top of the series)) were 9.05% (inactive) and -12.4% (inactive), respectively. Besides, the Potency in test [4] was 12.6 µM (active). Moreover, the compound was called inactive in [3].

As for `NC(N)=NCCCCN=C(N)N`, the activity change, negative = inhibition was 10.4% (inactive) in test [1] (at 17.2 µM (top of the series)), -0.239% (inactive) in [1] (at 38 µM (top of the series)), 8.46% (inactive) in test [2] (at 17.2 µM (top of the series)) and -22% (inactive) in test [2] (at 38 µM (top of the series)). Besides, the result in test [3] was inactive.

As for `CC(=O)OCC[N+](C)(C)C`, the results for the activity change, negative = inhibition in test [1] (setting [11]) and in [2] (at 17.2 µM (top of the series)) were -2.55% (inactive) and 122% [activator] (active), respectively. Also, in test [3], the outcome was inactive.

With `CC(=O)Nc1c(I)c(NC(C)=O)c(I)c(C(=O)O)c1I`, the activity change, negative = inhibition in [1] (setting [11]) was -1.8% (inactive); in test [2] (at 17.2 µM (top of the series)) it was -7.63% (inactive). Moreover, the call in test [3] was inactive.

For the compound `OC(CCCN1CCCCC1)(c1ccccc1)c1ccccc1`, the activity change, negative = inhibition in [1] (setting [11]) was 26.6% (inactive). For the same compound, the Potency result in test [4] was “inactive”. Further, the compound was called inactive in test [3].

With `CN1CCCN(C(c2ccccc2)c2ccc(Cl)cc2)CC1` (stereo unspecified), the activity change, negative = inhibition is 14.9% (inactive) in test [1] (setting [11]) and -95.8% (active) in test [2] (at 17.2 µM (top of the series)). In addition, the call in test [3] was inactive.

As to `CC(NCCC(c1ccccc1)c1ccccc1)c1ccccc1` (stereo unspecified), the activity change, negative = inhibition in [1] (setting [11]) was 12.2% (inactive). For the same compound, the compound was classed as inactive in test [3].

Take `Brc1ccc([C@H]2CN3CCSC3=N2)cc1`: the results for the activity change, negative = inhibition in test [1] (setting [11]) and in test [2] (at 38 µM (top of the series)) were 10.4% [at 38 µM] (inactive) and -10.1% (inactive), respectively. The Potency in [4] was 15.8 µM (active). Further, the result in [3] was inactive.

As to `CN(C)c1cc2c(Nc3ccc4c(cnn4Cc4ccccc4)c3)ncnc2cn1`, the activity change, negative = inhibition in [1] (setting [11]) is -107% [at 38 µM] (active). Besides, in [4], the Potency is 7.94 µM (active).

Consider `C[C@]12CCC(=O)C=C1CC[C@@H]1[C@@H]2[C@@H](O)C[C@@]2(C)[C@H]1CC[C@]2(O)C(=O)COC(=O)CCC(=O)O`, for which the activity change, negative = inhibition was -1.32% (inactive) and 11.9% (inactive) in test [1] (setting [11]); 10.9% (inactive) in test [2] (at 17.2 µM (top of the series)). In addition, the call in test [3] was inactive.

On to `Nc1cccc2c(N)cccc12`, for which the Potency in [6], in [7], in [8], in test [9] and in test [10] was > 92 µM (inactive) throughout.

For `OCc1c[nH]c2ccccc12`, the Potency in test [6], in test [7], in [8], in test [9] and in test [10] was > 92 µM (inactive) each time.
